GLP1R ag: qHTS of GLP-1 Receptor Agonists; Glucagon-like peptide 1 receptor (Homo sapiens), P43220; HEK293 GLP-1R CRE-luciferase, luminescence, 4-6 h; cells express a hypersensitive GLP-1R form; Potency, µM (series often up to 45.6 µM), inactives show top-dose activation, usual class: activators; hit rate 0.007% among 380,000; also: % of control where 0% means no effect
IDH1 R132H inh: qHTS for Inhibitors of mutant isocitrate dehydrogenase 1 (IDH1): qHTS | Isocitrate dehydrogenase [NADP] cytoplasmic (Homo sapiens), O75874 | IDH1-R132H enzyme, NADPH consumption, diaphorase/resazurin fluorescence | hit rate 0.093% among 390,000 | Potency, µM (top dose mostly 76.6 µM), for inactives: at the highest dose activity change, negative = inhibition, actives largely listed as inhibitors | AID 602179, 2012; also: % is scaled to controls: 0 for no effect and ±100 for the full control effect; nearly all actives have a fitted effect of over 65% in size
Target sequence (O75874 whole entry R132H, stated change not applied): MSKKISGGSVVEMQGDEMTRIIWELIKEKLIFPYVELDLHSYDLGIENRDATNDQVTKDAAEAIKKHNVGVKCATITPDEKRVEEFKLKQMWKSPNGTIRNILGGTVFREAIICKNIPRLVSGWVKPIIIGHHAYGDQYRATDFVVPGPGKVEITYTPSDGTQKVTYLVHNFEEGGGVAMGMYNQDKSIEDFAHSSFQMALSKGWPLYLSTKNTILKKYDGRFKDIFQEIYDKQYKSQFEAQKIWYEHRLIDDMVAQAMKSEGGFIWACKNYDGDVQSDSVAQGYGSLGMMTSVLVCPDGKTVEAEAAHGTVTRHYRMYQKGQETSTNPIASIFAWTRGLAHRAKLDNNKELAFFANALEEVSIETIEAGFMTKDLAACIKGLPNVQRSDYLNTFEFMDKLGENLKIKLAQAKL
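IDH1-R132H (0.5 ug/mL dispensed) in pH 7.5 Tris buffer was preincubated 30 min with compound, then given a substrate mix of 0.016 mM NADPH and 2 mM alpha-KG for 80 min at room temperature; remaining NADPH was read by diaphorase/resazurin fluorescence.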
GLP-1R inv ag: qHTS of GLP-1 Receptor Inverse Agonists (Inhibition Mode). hit rate 1.6% among 410,000. HEK293 GLP-1R CRE-luciferase, luminescence, 24 h; GLP-1R form is constitutively active. Glucagon-like peptide 1 receptor (Homo sapiens), P43220. Potency, µM (titrated, usually from 38.3 µM), for inactives: top-dose activity change, negative = inhibition, actives largely listed as inhibitors. AID 624417, 2012; also: % is scaled to controls: 0 for no effect and ±100 for the full control effect; nearly all actives have a fitted effect of over 55% in size
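HEK293 cells stably co-expressing a cAMP-responsive luciferase reporter and constitutively active GLP-1R were seeded, incubated 12 h, then exposed to compounds for 24 h at 37 C. Luminescence was read 12 min after detection reagent; inverse agonists lower signal.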
rTrxR1 inhibitor: qHTS Assay for Inhibitors of Mammalian Selenoprotein Thioredoxin Reductase 1 (TrxR1): qHTS. Potency, µM (highest dose often 114 µM), inactives show top-dose activity change, negative = inhibition, most hits filed as inhibitors. hit rate 1% among 390,000. Thioredoxin reductase 1, cytoplasmic (Rattus norvegicus), O89049. recombinant rTrxR1, NADPH fluorescence consumption, selenite substrate. AID 588453, 2011; also: % is scaled to controls: 0 for no effect and ±100 for the full control effect; nearly all actives have a fitted effect of over 65% in size
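Rat TrxR1 (90 nM in the dispensed reagent) was pre-reduced with 400 uM NADPH for 5 min at room temperature, then incubated with compound for 15 min. After 400 uM selenite was added, NADPH fluorescence (Ex 340/Em 450 nm) was followed for 8 min.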
TrxR1 substrate: qHTS Assay for Substrates of Mammalian Selenoprotein Thioredoxin Reductase 1 (TrxR1): qHTS | hit rate 0.01% among 390,000 | Thioredoxin reductase 1, cytoplasmic (Rattus norvegicus), O89049 | Potency, µM (highest dose often 114 µM), without a hit: top-dose activity change, negative = substrate turnover | AID 588456, 2011 | purified TrxR1 substrate turnover, NADPH consumption readout; also: % is scaled to controls: 0 for no effect and ±100 for the full control effect; nearly all actives have a fitted effect of over 50% in size
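Rat TrxR1, dispensed at 90 nM, was prereduced with 400 uM NADPH (final) for 5 min at ~22 deg C, then incubated with compound 15 min before 400 uM selenite. A first-read NADPH fluorescence drop versus no-compound background flagged substrates.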
GLP1R cytotox: qHTS of GLP-1 Receptor Inverse Agonists: Cytotox Screen. HEK293 cAMP-luciferase reporter cells, luminescence, 24 h. Potency, µM (top dose mostly 38.3 µM), without a hit: top-dose activity change, negative = inhibition, hits mostly inhibitors. hit rate 0.13% among 410,000. AID 624418, 2012;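 also: loss of luciferase light is scored as toxicity; % is scaled to controls: 0 for no effect and ±100 for the full control effect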
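Luminescence readout: signal drop marks cytotoxicity. Plated cells grew 12 h at 37 °C, 5% CO2, received 23 nL compound for 24 h, then got luciferase reagent, read after 12 min at RT.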
* marks the source's active call; other numbers are inactive results; ? = inconclusive; · = no result shown; [ ] = dose if it differs, or a comment. Hits are enriched below; roughly 2.7% of the tested compounds scored in any of these assays. Calls follow the shape of the dose curve; as a rule, active = well fitted curve in the direction sought with a large enough effect; inconclusive = small, poorly fitted or top-dose-only effect, or another doubt; inactive = no such curve, though single readings can be large; an effect the other way counts as inactive or inconclusive. Potency is read from the fitted curve at half-maximal effect.

SMILES	GLP1R ag	IDH1 R132H inh	GLP-1R inv ag	rTrxR1 inhibitor	TrxR1 substrate	GLP1R cytotox
CCOC(=O)c1cn2nc(-c3ccc(OCC)cc3)cc2nc1C1CCN(C(=O)OC(C)(C)C)CC1	-9%	-7%	0%	58%	47%	-2%
O=C(CSc1nc2ccccc2nc1Cc1ccc(Cl)cc1)N1CCCCC1	·	-19%	10µM*	9%[57.1 µM]	-5%[57.1 µM]	0%
CN(CC/C=C1/c2ccccc2CSc2ccccc21)CCCO	2%	3%	5.6µM*	0%	4%	?
COC(=O)C1=C(N)Oc2cc(N(C)C)ccc2C1c1ccccc1OC (stereo unspecified)	-3%	-2%	6.3µM*	9%[57.1 µM]	1%[57.1 µM]	7%
COc1ccc(-c2cc(C)no2)cc1S(=O)(=O)N1CCN(c2cccc(C)c2)C(C)C1 (stereo unspecified)	-4%	3%	?	18%	4%	4%
C=C(C)COc1ccc(-c2ncncc2Oc2ccc(OC)cc2)c(O)c1	-1%	-1%	10µM*	-7%[57.1 µM]	3%[57.1 µM]	30%
Cc1ccc(C)c(C(=O)COC(=O)c2n[nH]c3ccccc23)c1	13%	11%	10µM*	3%[57.1 µM]	-9%	-2%
COc1ccc(OCC(O)CNC(C)c2ccccc2)cc1 (stereo unspecified)	3%	-4%	-24%	17%	2%	4%
C=C(C)COc1ccc(-c2[nH]ncc2Oc2cccc(OC)c2)c(O)c1	-11%	8%	10µM*	5%	-7%	?
COc1ccc(Cl)cc1C(=O)NCC(c1ccc(N(C)C)cc1)N1CCOCC1 (stereo unspecified)	·	2%	10%	13%[57.1 µM]	3%[57.1 µM]	1%
CC(C)(C)c1ccc(C(=O)NCC(c2cccs2)S(=O)(=O)c2ccccc2)cc1 (stereo unspecified)	·	-1%	2.8µM*	15%[57.1 µM]	0%[57.1 µM]	1%
O=S1(=O)CCOC[C@H](c2ccccc2)N1Cc1ccc(Cl)cc1Cl	·	·	·	18%	-2%	·
NC(=O)CSc1ncc(-c2ccc([N+](=O)[O-])cc2)[nH]1	12%	3%	15%	-1%	-6%	-5%
O=C(NCC(c1ccc(Cl)cc1)N1CCCCC1)c1ccccc1 (stereo unspecified)	·	0%	-26%	10%	4%	-1%
CN1c2ccccc2C(O)=C(C(=S)Nc2ccc(F)c(Cl)c2)S1(=O)=O	-26%	-3%	10µM*	?	?	11%
CC(=O)c1ccc(NC(=O)c2ccc(-c3nc(CSc4ccccc4)c(C)o3)cc2)cc1	·	-5%	-3%	14%	3%	-1%
Cc1ccccc1OCc1nc2ccccc2c(=O)n1/N=C/c1c[nH]c2ccccc12	1%	8%	?	24%[57.1 µM]	9%[57.1 µM]	?
O=C1/C(=C/c2ccncc2)SC(=S)N1N1CCOCC1	-6%	1%	17%	22µM*	-2%	1%
C=C(C)COc1ccc(-c2[nH]ncc2-c2ccccc2)c(O)c1	-9%	3%	?	-6%	-13%	-30%
Cc1c(Nc2ccc3nonc3c2[N+](=O)[O-])c(=O)n(-c2ccccc2)n1C	1%	-7%	-36%[7.66 µM]	-10%[57.1 µM]	-7%[57.1 µM]	?
COc1ccccc1C1NC(c2ccc3c(c2)OCO3)=CC(c2cc(Cl)ccc2O)N1 (stereo unspecified)	·	·	·	3%	9%	·
Cc1ccc(S(=O)(=O)c2nc(Cc3ccccc3)oc2N2CCOCC2)cc1	-4%	2%	7%	4.5µM*	9%	-16%
COc1ccc(NC(=O)c2sc3nc4n(c(=O)c3c2C)CCC4)c(OC)c1	·	5%	8%	39%[11.4 µM]	-2%	16%
COc1ccc(CCN2C(=O)N(c3ccc(C)cc3)C(=O)C2CC(=O)Nc2ccc(F)cc2)cc1 (stereo unspecified)	-2%	3%	7.9µM*	2%	-12%	-18%
Cc1cccc(CNC(=O)c2ccc(N3Cc4ccccc4Oc4ncccc43)s2)c1	·	1%	-30%	49%[57.1 µM]	30%[57.1 µM]	4%
SMILES	GLP1R ag	IDH1 R132H inh	GLP-1R inv ag	rTrxR1 inhibitor	TrxR1 substrate	GLP1R cytotox
c1ccc(Cn2cc(CN3CCCCO3)c(-c3ccc4c(c3)OCO4)n2)cc1	3%	3%	11µM*	19%	-1%	-9%
Cc1ccc(NC(=O)C(c2ccccc2)N(C)C)cc1Cl (stereo unspecified)	4%	5%	5µM*	-1%	-4%[57.1 µM]	-10%
CC1CCN(CC(=O)Nc2ccc(N3CCCCCC3)cc2)CC1	23%	11%	2.8µM*	4%	-4%	-27%
COC(=O)c1[nH]c2ccc(C)cc2c1NS(=O)(=O)c1ccc(F)c(C)c1	4%	18%	10µM*	6%	-2%	-3%
O=C(NC1CCCCC1)N1CCNCC1	-6%	-5%	18%	16%[2.29 µM]	10%[2.29 µM]	10%
CCC(C)c1ccc(OCC(=O)Nc2cccc3ccc(C)nc23)cc1 (stereo unspecified)	·	14%	-20%	22%	-4%	7%
CCN(CC)C(=O)c1sc2c(c1C)c(=O)n(-c1ccccc1)c(=O)n2CC(=O)Nc1ccc(C)cc1C	·	-7%	14%	12%[57.1 µM]	-2%[57.1 µM]	-1%
CCOc1ccc(CCNC(=O)c2nn(C)c3c2CSc2ccccc2-3)cc1	·	-12%	10µM*	9%	-2%	3%
CCOC(=O)C1Nc2ccccc2C2C(O)C(O)CC12 (stereo unspecified)	4%	12%	17%	18µM*	-4%	7.1µM*
COc1ccc(NC(=O)N(C)[C@H]2C[C@H]3c4[nH]c5ccc(-c6ccc(OC)cc6)cc5c4CCN3C[C@H]2[C@H](C)O)cc1	-3%	2%	7.1µM*	·	·	?
CC1(C)CC(=O)c2cc(C(=O)Nc3cccc4ccccc34)c(=O)[nH]c2C1	·	·	·	11%	2%	·
COCOCCn1cc(CN2CCS(=O)(=O)N(Cc3ccc(-c4ccc(C)cc4)cc3)C(C)C2=O)nn1 (stereo unspecified)	-2%	-2%	?	·	·	-4%
COc1ccc(C(C(=O)NCc2ccccc2)N(C(=O)c2snc(C(N)=O)c2N)c2ccccc2OC)cc1 (stereo unspecified)	8%	17%	?	44%	61%	29%
Cc1ccccc1-c1ccc2c(c1)O[C@@H](CN(C)C(=O)Nc1ccc(C(F)(F)F)cc1)[C@H](C)CN([C@@H](C)CO)S2(=O)=O	6%	-5%	6.3µM*	·	·	-9%
C=CCn1c(CCc2cc(C(C)(C)C)c(O)c(C(C)(C)C)c2)n[nH]c1=S	7%	-9%	?	5%[57.1 µM]	0%[57.1 µM]	11µM*
COc1ccc(C2Nc3ccc(NC(C)=O)cc3C(=O)N2Cc2cccc(Cl)c2)cc1COc1ccc(NC(C)=O)cc1 (stereo unspecified)	·	·	·	4%	12%	·
Cc1cc(-n2c(=O)[nH]c(=O)n(C)c2=O)ccc1Oc1ccc(S(=O)(=O)C(F)(F)F)cc1	-4%	·	·	·	·	·

High-throughput results deposited in PubChem by National Center for Advancing Translational Sciences (NCATS).
